Test results reported in PubChem BioAssay AID1159580 (chemical genetic matrix, 2015).
Screen size: about 5,500 compounds; about 2,000 (36%) were called active. Another 18% or so got no clear call; they are omitted. Cut-off read from the data, not from the text of the source: active = normalized growth mostly below about 0.91 (no sharp cut-off); inconclusive = no clear call, values can overlap the other calls; inactive = mostly above about 0.92. The list shows a part of the results.

Assay: chemical genetic growth profiling, strain panel (AID 1159580);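 note: tested at 20 µM; growth read once vehicle control cultures reached saturation at 30 °C; 1 = growth at the plate median or of vehicle wells; lower values mean less growth of the strain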
Conditions: S. cerevisiae deletion strains, growth OD

Measured: normalized growth

O=[N+]([O-])O[C@@H]1CO[C@H]2[C@@H]1OC[C@@H]2O
inactive: locus YHR030C, strain SLT2, hits give low values 0.983 | locus YHR079C, strain IRE1, hits give low values 0.991 | locus YJL095W, strain BCK1, hits give low values 1 | locus YJR066W, strain TOR1, hits give low values 0.955 | locus YLR113W, strain HOG1, hits give low values 0.999 | locus YNL183C, strain NPR1, hits give low values 0.932 | locus YOR231W, strain MKK1, hits give low values 0.981 | locus YPL256C, strain CLN2, hits give low values 0.966
